Shown are actives, neighbours in structure and some others; about 19% of the full set was active somewhere.
HT1080 IDH1KD tx – HT-1080 IDH1 knockdown cell toxicity (counter line) | Potency, µM (series often up to 46.1 µM), usual class: cytotoxic | 360,000 compounds, 2% hits | HT-1080 IDH1 knockdown viability, ATP luminescence, 48 h
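IDH1KD HT-1080 cells, 750/well, RPMI + 5% FBS; compound pinned after 2 h settling; 48 h, 37 °C; CellTiter-Glo luminescence; % activity normalised to DMSO and no-cell wells; curves fitted, classed by r2 and efficacy.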
IL-1B inflam inh – inflammasome signaling inhibition, IL-1 beta readout | THP-1 LPS/ATP IL-1B secretion, AlphaLISA, 16 h; stronger effect = lower value | activity change, % at 57.5 µM | 360,000 compounds, 4.7% hits; in the data active = activity change below about -50%; inconclusive = mostly about -30% to -49%
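Secreted IL-1B measured by AlphaLISA bead assay after 16 h compound exposure of THP-1 cells; compounds (final up to 57.5 uM) added 1 h before LPS (250 ng/mL) and ATP (1.25 mM) stimulation; lower signal means less secretion.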
uPA surface inh – cell surface uPA generation inhibition. cell surface uPA generation assay, qHTS. Potency, µM (highest dose often 38.3 µM), usual class: inhibitors. 330,000 compounds, 0.31% hits. AID 540303; active = well fitted inhibition curve with a large enough effect; inconclusive = small, poorly fitted or top-dose-only effect; inactive = no such curve, though single readings can be large or run the other way; tested in mouse RAW 264.7 cells; also: nearly all actives have a fitted effect of over 55% in size
HT1080NT lethal – kills 2HG-producing HT-1080-NT fibrosarcoma cells; 360,000 compounds, 1.6% hits; HT-1080-NT fibrosarcoma viability, CellTiter-Glo ATP luminescence, 48 h; Potency, µM (titrated, usually from 46.1 µM), actives largely listed as cytotoxic;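 also: NT is the 2HG producing partner of a matched IDH1 knockdown line; nearly all actives have a fitted effect of over 55% in size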
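Luminescent CellTiter-Glo readout after 48 hours of compound exposure at 37 degrees C defined viability of HT-1080-NT cells. Activity was normalized to DMSO wells and cell-free media wells; concentration-response curves were fitted and assigned curve classes.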
TDP1 cell CPT – DT40-hTDP1 cell growth loss with CPT; chicken DT40 Tdp1-/-;hTDP1 cells + 20 nM CPT, ATP luminescence, 48 h; 420,000 compounds, 12% hits; AID 686979; Potency, µM (highest dose often 46.2 µM), hits mostly inhibitors; also: nearly all actives have a fitted effect of over 55% in size
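Chicken DT40 Tdp1-/- cells stably complemented with human TDP1 were seeded at 400 cells/well in medium containing 20 nM camptothecin, exposed to pin-transferred compounds, and grown at 37 °C for at least 48 hr. Viability was read as ATP luminescence.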
TDP1 cell noCPT – qHTS for Inhibitors of human tyrosyl-DNA phosphodiesterase 1 (TDP1): qHTS in cells in absence of CPT. DT40 Tdp1-/- hTDP1 cells, no CPT, ATP luminescence, 48 h. Potency, µM (doses to about 46.2 µM), most hits filed as inhibitors. 420,000 compounds, 15% hits; also: nearly all actives have a fitted effect of over 55% in size
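DT40 Tdp1-/-;hTDP1 cells, no CPT (DMSO vehicle only), 400 cells/well; compounds pin-transferred; ≥48 hr, 37 °C; CellTiter-Glo 30 min RT dark, luminescence read.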
A number is an active result; n = inactive; u = inconclusive; x = no result given; ! = a repeat was not active; [ ] = remark or other dose. Unless noted, calls follow the shape of the dose curve; as a rule, active = well fitted curve in the direction sought with a large enough effect; inconclusive = small, poorly fitted or top-dose-only effect, or another doubt; inactive = no such curve, though single readings can be large; an effect the other way counts as inactive or inconclusive.

SMILES	HT1080 IDH1KD tx	IL-1B inflam inh	uPA surface inh	HT1080NT lethal	TDP1 cell CPT	TDP1 cell noCPT
Cc1cc(OCC(=O)NC(C)c2ccccc2)ccc1[N+](=O)[O-] (configuration not stated)	u	n	n	n	18.4µM	16.4µM
Cc1cc(NC(=O)c2cc3cccc([N+](=O)[O-])c3[nH]2)ccc1F	n	n	u	u	u	21µM
O=C(NCc1cccnc1)c1cnn(-c2nccc(-c3cccs3)n2)c1C1CC1	x	x	x	x	n[9.04 µM]	u
COC(=O)C[C@@H]1C[C@@H]2c3cc(NC(=O)Cc4ccncc4)ccc3O[C@@H]2[C@@H](CO)O1	n	n	x	n	n	n
Cc1ccc(S(=O)(=O)N2CCOCC2)cc1NC(=O)Cn1nc(C)c([N+](=O)[O-])c1C	n	n	n	n	n	n
COc1ccc(-c2[nH]c(-c3ccc4c(c3)OCO4)nc2-c2ccccc2)cc1	u	-64	n	u	u	u
Cn1cccc1Cc1nnc(SCC(=O)NCc2ccccc2)n1-c1ccc(F)cc1	n	u	n	n	16.4µM	u
COc1ccccc1NC(=O)CSc1ccc(-c2ccc(-n3cccn3)cc2)nn1	n	n	n	n	u	18µM
O=C(CCn1cnnn1)N1CCCC(Nc2ccc(F)c(F)c2)C1 (configuration not stated)	n	n	n	u	u	n
CCOC(=O)c1c(C)[nH]c(C)c1S(=O)(=O)NCC(=O)NCc1ccc(C)cc1	x	x	x	x	n	n
COc1ccc(-c2[nH]c(-c3ccc(C(=O)O)cc3)nc2-c2ccccc2)cc1	n	n	n	n	n	n
CCc1ccccc1Nc1nc2ccccc2[nH]1	u	n	u	n	u	15µM
CCc1cccc(OCCOC(=O)CNS(=O)(=O)c2ccc(NC(C)=O)cc2)c1	n	n	n	n	n	n
O=c1[nH]c2cc(Cl)ccc2n1-c1ccccc1	n	n	n	n	n	n
COc1ccc(CNc2nc3ccccc3n2C(C)C)c(O)c1	n	u	n	n	u	u
CC(Sc1nnc(Cn2c(=O)sc3ccccc32)n1C)c1ccccc1 (configuration not stated)	n	n	n	n	u	n
CNc1nc(NCc2ccccc2)c2sccc2n1	u	n	x	u	18µM	16µM
CC1=C(C(=O)N2CCCCCC2)CC(CC(=O)NCCN2CCOCC2)C(=O)N1CCC1=CCCCC1 (configuration not stated)	n	x	x	n	n	n
CCOC(=O)c1ccc(S(=O)(=O)N2CCC(C(=O)OCC)CC2)cc1	u	n	n	n	n	n
COc1ccc(NC(=O)N2CCc3c([nH]c4ccc(OC)cc34)C2c2ccc(OC)cc2)cc1 (configuration not stated)	x	x	x	x	u	21µM
O=C(NNc1c2ccccc2nc2ccccc12)c1ccc(Cl)cc1	n	n	n	n	u	11.6µM
Cc1nc2cc(C(=O)N3c4ccccc4CC3C)ccc2s1 (configuration not stated)	13µM	n	n	11.6µM	u	16.4µM
COc1ccc(Cn2c(CO)cnc2SCc2ccc(C)cc2)cc1	x	x	x	x	18.4µM	u
COc1ccc(-c2nc3cnc(OC)nc3n(Cc3cccs3)c2=O)cc1	x	x	x	x	n	u
NS(=O)(=O)c1cccc(C(=O)N2CCCc3ccccc32)c1	n	n	x	n	n	n
SMILES	HT1080 IDH1KD tx	IL-1B inflam inh	uPA surface inh	HT1080NT lethal	TDP1 cell CPT	TDP1 cell noCPT
COc1cc(-c2nc(SCC(=O)Nc3ccc4c(c3)OCO4)c(-c3ccccc3)[nH]2)cc(OC)c1OC	x	x	x	x	u	16µM
Cc1cc(C)cc(NC(=O)CSc2nc3c([nH]c4ccccc43)c(=O)n2-c2ccc(F)cc2)c1	x	x	x	x	8.2µM	20.6µM
Cc1ccc(NC(=O)C2(c3ccccc3)CC2(Cl)Cl)cc1C (configuration not stated)	n	n	n	n	u	16µM
Cc1cnc2ccc(I)cc2c1/C=C/c1ccc(N(C)C)cc1	x	x	x	x	u	4.5µM
CN(CC(=O)Nc1cccc(F)c1)CC(=O)Nc1cccc(S(N)(=O)=O)c1	n	n	n	n	n	n
CSc1ccc(CN(C)CC(=O)Nc2c(F)cccc2F)cc1	n	n	n	n	20.6µM	u
CCOc1ccc(C2C(=O)N(C3CCCCCC3)CC(=O)N2CCC2=CCCCC2)cc1OC (configuration not stated)	x	x	x	x	23.1µM	16.4µM
Cc1ccccc1NC(=O)Cn1nnc(C(=O)NCc2cccs2)c1N	x	x	x	x	9.2µM	6.5µM
COc1ccc(C=CC(=O)C=CC=Cc2ccccc2)cc1	u	-51.7	n	n	u	u
C/C(=C/CCC(C)(O)C1CC[C@@]2(C)[C@@H]3CC=C4[C@@H](CC[C@H](O[C@H]5O[C@@H](CO)[C@H](O)[C@@H](O)[C@@H]5O)C4(C)C)[C@]3(C)C(=O)C[C@]12C)CO[C@@H]1O[C@H](CO)[C@@H](O)[C@H](O)[C@H]1O (some centres not stated)	n	n	n	n	n	n
CCOC(=O)c1cc(NC(=O)c2ccc(Cl)cc2)c(=O)n2c1oc1ccccc12	x	x	x	x	n	n
O=C(NCCc1ccccc1)c1cnc2sc(N3CCCCC3)nn2c1=O	x	x	x	x	8.2µM	20.6µM
Cc1n[nH]c(C)c1C(=O)CC1(O)C(=O)N(Cc2ccccc2)c2ccc(Br)cc21 (configuration not stated)	n	n	n	n	u	u
CC(=O)c1cc(-c2ccccc2)n(CC(=O)NCCc2ccc(C)cc2)c1C	x	x	x	x	15µM	8.2µM
COc1cccc(NC(=O)COc2ncnc3sc(C)c(C)c23)c1	n	n	n	n	n	n
CCc1ccc(OCCn2c(C3CC(=O)N(Cc4ccc(F)cc4)C3)nc3ccccc32)cc1 (configuration not stated)	x	x	x	x	21µM	12µM
CN(C)c1ccc(C(CNC(=O)c2ccccc2F)N2CCc3ccccc32)cc1 (configuration not stated)	x	x	x	x	10.3µM	u
COC(=O)c1ccc2nc(-c3ccccc3)c(Cc3ccc(C)cc3)n2c1	n	n	x	n	u	u
Cc1ccc(S(=O)(=O)c2nc(-c3cccc(C)c3)oc2N2CCCCC2)cc1	x	x	x	x	u	23µM
Cc1ccc(S(=O)(=O)c2c(C)cc(C)nc2N2CCCCC2)cc1	n	n	x	n	23µM	18µM

Screens (PubChem BioAssay)
